What all share (conditions): mRNA level, 48 h; actives raise or lower the signal
Read-out in assay [1]: Glutathione S-transferase M3 (GSTM3), GSTM3 (gene 2947)
The assay can be described thus: LTEA_HepaRG_GSTM3: Life Technologies and Expression Analysis (LTEA) Assay for Glutathione S-transferase M3 (GSTM3) using HepaRG (AID 2283501). The method in brief:
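HepaRG, plated 48 h, then serum-free induction medium; test chemical 48 h, duplicate; 100 uM top, half-log x8, 0.5% DMSO. Read-out: GSTM3 mRNA (TaqMan qRT-PCR, Fluidigm array). Bidirectional fit vs DMSO.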

Read-out in assay [2]: Heat shock 70 kDa protein 1 (HSPA1A), gene 3303
Kind of assay: LTEA_HepaRG_HSPA1A: Life Technologies and Expression Analysis (LTEA) Assay for Heat shock 70 kDa protein 1 (HSPA1A) using HepaRG (AID 2283502). In a few lines:
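Readout is HSPA1A transcript level by microfluidic qRT-PCR, normalized to three housekeeping genes and analysed for gain or loss of signal relative to 0.5% DMSO. Human HepaRG cultures received test chemicals for 48 h at up to 100 uM.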

Read-out in assay [3]: Hypoxia-inducible factor 1-alpha (Homo sapiens) (UniProt Q16665)
Kind of assay: LTEA_HepaRG_HIF1A: Life Technologies and Expression Analysis (LTEA) Assay for Hypoxia-inducible factor 1 (HIF1A) Trancription factor using HepaRG (AID 2283503). In a few lines: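 Differentiated HepaRG cells in serum-free induction medium exposed 48 h, in duplicate, to 8-point half-log series from 100 uM in 0.5% DMSO. HIF1A mRNA measured by TaqMan qRT-PCR, normalized to ACTB/GAPDH/POLR2A, fitted bidirectionally versus DMSO.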

Read-out in assay [4]: 3-Hydroxy-3-Methylglutaryl-CoA Synthase 2 (HMGCS2), HMGCS2 (gene 3158)
Kind of assay: LTEA_HepaRG_HMGCS2: Life Technologies and Expression Analysis (LTEA) Assay for 3-Hydroxy-3-Methylglutaryl-CoA Synthase 2 (HMGCS2) using HepaRG (AID 2283504). In a few lines: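 HepaRG, plated 48 h then switched to serum-free induction media; cmpd 8-pt, max 100 uM, 1/2-log, 0.5% DMSO, n=2, 48 h. HMGCS2 mRNA by Fluidigm TaqMan qRT-PCR, ACTB/GAPDH/POLR2A norm; bidirectional fit vs DMSO.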

Read-out in another assay: HGF (gene 3082)
The assay can be described thus: LTEA_HepaRG_HGF: Life Technologies and Expression Analysis (LTEA) Assay for Hepatocyte Growth Facto (HGF) using HepaRG (AID 2283505). The method in brief: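 Read-out is HGF transcript level by qRT-PCR, normalized to three housekeeping genes, fitted bidirectionally against 0.5% DMSO vehicle. Human HepaRG cells received test chemicals for 48 h at up to 100 uM.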

Read-out in assay [5]: Insulin Like Growth Factor 1 (IGF1), IGF1 (gene 3479)
Kind of assay: LTEA_HepaRG_IGF1: Life Technologies and Expression Analysis (LTEA) Assay for Insulin Like Growth Factor 1 (IGF1) using HepaRG (AID 2283506). In a few lines:
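HepaRG, plated 48 h, then switched to serum-free induction media; test chemical 8-pt half-log from 100 uM (0.5% DMSO), duplicate, 48 h. Lysis in RLT, TaqMan qRT-PCR, norm. ACTB/GAPDH/POLR2A. Bidirectional fit vs DMSO.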

Read-out in assay [6]: Intercellular Adhesion Molecule 1 (ICAM1), ICAM1 (gene 3383)
The assay can be described thus: LTEA_HepaRG_ICAM1: Life Technologies and Expression Analysis (LTEA) Assay for Intercellular Adhesion Molecule 1 (ICAM1) using HepaRG (AID 2283507). The method in brief:
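Readout is qRT-PCR mRNA level, normalized to three housekeeping genes and fitted bidirectionally against 0.5% DMSO vehicle. Human HepaRG cultures received compound for 48 h, top concentration 100 uM with half-log dilutions.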

Read-out in assay [7]: Potassium channel subfamily K member 1 (KCNK1), KCNK1 (gene 3775)
Kind of assay: LTEA_HepaRG_KCNK1: Life Technologies and Expression Analysis (LTEA) Assay for Potassium channel subfamily K member 1 (KCNK1) using HepaRG (AID 2283511). In a few lines: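 Differentiated human HepaRG cells in serum-free induction medium were exposed in duplicate for 48 h to 8 half-log concentrations up to 100 uM in 0.5% DMSO. KCNK1 mRNA was measured by TaqMan qRT-PCR, normalized to ACTB, GAPDH and POLR2A, and fitted bidirectionally versus DMSO.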

Read-out in assay [8]: Keratin 19 (KRT19), KRT19 (gene 3880)
Kind of assay: LTEA_HepaRG_KRT19: Life Technologies and Expression Analysis (LTEA) Assay for Keratin 19 (KRT19) using HepaRG (AID 2283512). The method in brief: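 KRT19 transcript levels, measured by Fluidigm qRT-PCR against three housekeeping genes, are fitted for gain or loss of signal relative to DMSO. Human HepaRG cells receive test chemicals (top 100 uM, half-log steps, 0.5% DMSO) for 48 hours.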

Read-out in assay [9]: JUN Transcription Factor, JUN (gene 3725)
The assay can be described thus: LTEA_HepaRG_JUN: Life Technologies and Expression Analysis (LTEA) Assay for JUN Transcription Factor using HepaRG (AID 2283513). In a few lines: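 Cells plated 48 h, medium switched to serum-free induction medium, then dosed 48 h (100 uM top, half-log dilutions, 0.5% DMSO). RNA isolated; JUN measured by qRT-PCR against three housekeeping genes; gain or loss fitted relative to DMSO.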

Read-out in assay [10]: Lipase C (LIPC), LIPC (gene 3990)
Kind of assay: LTEA_HepaRG_LIPC: Life Technologies and Expression Analysis (LTEA) Assay for Lipase C (LIPC) using HepaRG (AID 2283514). In a few lines: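 Differentiated human HepaRG cells in serum-free induction medium were exposed in duplicate for 48 h to eight concentrations (top 100 uM, half-log steps, 0.5% DMSO). LIPC mRNA was quantified by TaqMan qRT-PCR, normalized to ACTB, GAPDH and POLR2A, with bidirectional fitting versus DMSO.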

Read-out in assay [11]: Lipoprotein lipase (LPL), LPL (gene 4023)
The assay can be described thus: LTEA_HepaRG_LPL: Life Technologies and Expression Analysis (LTEA) Assay for Lipoprotein lipase (LPL) using HepaRG (AID 2283515). The method in brief: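 Differentiated human HepaRG cells in serum-free induction medium were exposed in duplicate for 48 h to eight half-log concentrations (top 100 uM) in 0.5% DMSO. LPL mRNA was quantified by TaqMan qRT-PCR, normalized to ACTB, GAPDH and POLR2A.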

Read-out in assay [12]: MicroRNA 122 (MIR122), gene 406906
Kind of assay: LTEA_HepaRG_MIR122: Life Technologies and Expression Analysis (LTEA) Assay for MicroRNA 122 (MIR122) using HepaRG (AID 2283516). Note: the transcript read is the microRNA miR-122. In a few lines: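 HepaRG plated 48 h, switched to serum-free induction medium, then treated in duplicate for 48 h (100 uM top, half-log steps, 0.5% DMSO vehicle). RNA isolated, qRT-PCR performed, concentration-response fitted both directions relative to DMSO.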

Read-out in assay [13]: matrix metalloproteinase-10 (MMP10), MMP10 (gene 4319)
Kind of assay: LTEA_HepaRG_MMP10: Life Technologies and Expression Analysis (LTEA) Assay for matrix metalloproteinase-10 (MMP10) using HepaRG (AID 2283517). In a few lines:
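HepaRG, collagen I, ~100,000 cells/well; serum-free induction medium; 48 h exposure, duplicate, 8-pt half-log to 100 uM, 0.5% DMSO. Readout: TaqMan qRT-PCR, normalized to ACTB/GAPDH/POLR2A; bidirectional fit vs DMSO.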

Read-out in assay [14]: matrix metalloproteinase-3 (MMP3), MMP3 (gene 4314)
Kind of assay: LTEA_HepaRG_MMP3: Life Technologies and Expression Analysis (LTEA) Assay for matrix metalloproteinase-3 (MMP3) using HepaRG (AID 2283519). The method in brief:
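Differentiated human HepaRG cells, plated 48 h on collagen I, were exposed in duplicate for 48 h in serum-free induction medium to eight half-log concentrations up to 100 uM in 0.5% DMSO. MMP3 mRNA was quantified by TaqMan qRT-PCR, normalised to ACTB, GAPDH and POLR2A.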

Read-out in assay [15]: Paternally Expressed 10 (PEG10), PEG10 (gene 23089)
Kind of assay: LTEA_HepaRG_PEG10: Life Technologies and Expression Analysis (LTEA) Assay for Paternally Expressed 10 (PEG10) using HepaRG (AID 2283520). The method in brief: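 HepaRG, 48 h post-plating → serum-free induction medium → 48 h chemical exposure (duplicate, 8-pt, max 100 uM, half-log, 0.5% DMSO) → lysis in RLT → TaqMan qRT-PCR for PEG10, ACTB/GAPDH/POLR2A normalisation.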

Read-out in assay [16]: Insulin-like growth factor-binding protein 1 (IGFBP1), IGFBP1 (gene 3484)
Kind of assay: LTEA_HepaRG_IGFBP1: Life Technologies and Expression Analysis (LTEA) Assay for Insulin-like growth factor-binding protein 1 (IGFBP1) using HepaRG (AID 2283508). In a few lines: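 Thawed HepaRG cells are plated for 48 h, switched to serum-free induction medium, then dosed in duplicate for another 48 h (100 uM top, half-log steps). Lysates in RLT go to qRT-PCR, and gain or loss of signal is fitted relative to vehicle.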

Read-out in assay [17]: Interleukin 6 (IL6), IL6 (gene 3569)
Kind of assay: LTEA_HepaRG_IL6: Life Technologies and Expression Analysis (LTEA) Assay for Interleukin 6 (IL6) using HepaRG (AID 2283509). The method in brief: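 Differentiated human HepaRG cells, plated 48 h then switched to serum-free induction medium, were exposed in duplicate for 48 h to eight half-log concentrations up to 100 uM in 0.5% DMSO. IL6 mRNA measured by qRT-PCR, normalized to ACTB/GAPDH/POLR2A.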

Read-out in another assay: MYC, MYC (gene 4609)
Kind of assay: LTEA_HepaRG_MYC: Life Technologies and Expression Analysis (LTEA) Assay for MYC using HepaRG (AID 2283518). The method in brief:
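HepaRG, ~100,000 cells/well, collagen I; 48 h plating; serum-free induction medium; 48 h dosing, duplicate, 100 uM top, half-log, 0.5% DMSO; total RNA → qRT-PCR MYC; gain/loss fit vs DMSO.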

Read-out in assay [18]: Interleukin 6 Receptor (IL6R), IL6R (gene 3570)
Kind of assay: LTEA_HepaRG_IL6R: Life Technologies and Expression Analysis (LTEA) Assay for Interleukin 6 Receptor (IL6R) using HepaRG (AID 2283510). In a few lines: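 Readout is IL6R transcript level by TaqMan qRT-PCR, normalized to three housekeeping genes and fitted bidirectionally against 0.5% DMSO controls. Human HepaRG cells received chemicals for 48 h in serum-free induction medium, highest concentration 100 uM.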

Activity calls are given as the source filed them. Rule for the calls: active = hit-call score of the fitted dose curve at least 0.9, where 1 is the maximum; inactive = score below 0.9.

For orientation: AC50 means the concentration at which the activity in the assay is half-maximal.

Hypoxia-inducible factor 1-alpha (Homo sapiens), sequence (Q16665 whole entry, looked up): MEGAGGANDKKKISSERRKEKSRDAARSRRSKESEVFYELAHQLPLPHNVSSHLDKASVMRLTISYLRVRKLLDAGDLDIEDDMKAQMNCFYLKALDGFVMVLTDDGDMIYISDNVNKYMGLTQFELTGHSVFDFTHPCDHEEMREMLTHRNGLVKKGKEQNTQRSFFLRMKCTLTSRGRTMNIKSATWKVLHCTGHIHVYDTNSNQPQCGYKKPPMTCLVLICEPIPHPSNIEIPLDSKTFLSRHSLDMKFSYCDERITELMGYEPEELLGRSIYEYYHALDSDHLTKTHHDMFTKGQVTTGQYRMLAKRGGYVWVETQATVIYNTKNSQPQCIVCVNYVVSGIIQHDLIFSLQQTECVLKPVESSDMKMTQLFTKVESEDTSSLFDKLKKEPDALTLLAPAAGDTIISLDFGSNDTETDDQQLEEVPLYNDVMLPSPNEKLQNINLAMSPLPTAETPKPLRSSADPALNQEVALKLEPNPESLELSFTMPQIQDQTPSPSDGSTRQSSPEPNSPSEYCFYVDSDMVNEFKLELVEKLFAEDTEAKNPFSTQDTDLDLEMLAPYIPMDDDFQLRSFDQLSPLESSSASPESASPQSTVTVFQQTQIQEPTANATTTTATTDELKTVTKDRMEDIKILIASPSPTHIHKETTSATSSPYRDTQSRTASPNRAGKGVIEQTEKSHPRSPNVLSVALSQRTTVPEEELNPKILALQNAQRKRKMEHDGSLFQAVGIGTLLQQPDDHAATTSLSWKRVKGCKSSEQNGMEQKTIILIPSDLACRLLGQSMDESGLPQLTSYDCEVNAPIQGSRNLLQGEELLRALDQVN

In the case of `CCCCCCCCOC(=O)c1ccc(C(=O)OCCCCCCCC)c(C(=O)OCCCCCCCC)c1`, the molecule was called inactive (in [1]; in assay [2]; in assay [3]; in [4]; with HGF (gene 3082); in assay [5]). The outcome in assay [6], in [7], in [8], in assay [9], in assay [10] and in [11] was inactive. For the same molecule, the call in assay [12], in assay [13], in assay [14] and in assay [15] was inactive.

With `CS(=O)(=O)NC(=O)c1cc(Oc2ccc(C(F)(F)F)cc2Cl)ccc1[N+](=O)[O-]`, the molecule was classed as inactive (in [1]; in [2]; in assay [3]; in the assay with HGF (gene 3082); in assay [5]; in assay [16]). Also, the call in [17], in assay [7], in assay [8], in assay [9], in [10] and in assay [11] was inactive. In addition, the outcome in assay [12] is “inactive”; in [13], “inactive”; with MYC, MYC (gene 4609), “inactive”; in assay [14] it was “inactive”. Moreover, the AC50 was 7.76 µM (active) in assay [4] and 31 µM (active) in [15].

For `Cc1ccc(N)c(N)c1`, the result (in [1]; in assay [2]; in assay [3]; in [4]; in the assay with HGF (gene 3082); in assay [5]) was inactive. The result in assay [6], in assay [16], in assay [7], in assay [9], in [10] and in [11] was inactive. Also, the outcome in assay [12] was “inactive”; in assay [13], “inactive”; with MYC, MYC (gene 4609), “inactive”; in assay [14] it was “inactive”; in assay [15] it was “inactive”. In assay [8], the AC50 was 32.8 µM (active).

As for `CC(C)(C)C(O)(CCc1ccc(Cl)cc1)Cn1cncn1` (stereo unspecified), the molecule was classed as inactive in assay [1], in assay [2], in assay [3], in [17], in [18] and in assay [7]. Further, the molecule was classed as inactive in assay [8], in assay [9], in assay [13], in assay [14] and in assay [15]. Further, the AC50 in assay [4] is 72.3 µM (active); with HGF (gene 3082) it was 79.1 µM (active); in assay [5], 50 µM (active); in assay [16], 50 µM (active); in assay [10], 71.8 µM (active); in assay [11], 74.4 µM (active). Also, the half-maximal activity concentration (AC50) in [12] is 78.1 µM (active); with MYC, MYC (gene 4609), 50 µM (active).
